Hit rate of the full screen: of about 220,000 compounds, about 910 (0.41%) were called active.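 Rule for the calls: active = primary inhibition above the hit cutoff, then over 50% inhibition at one or more dose response concentrations (cut at about 23% in these data, passing the limit was not always enough); inconclusive = conflicting primary data, or primary hits not chosen for dose response; inactive = low primary inhibition, or under 50% at every dose.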 The sample as a whole holds a higher share of actives than the screen did. Results with a measured potency or affinity are listed apart.
Biological target: Aminopeptidase N (Plasmodium falciparum (isolate 3D7)) (UniProt O96935)
Test: malaria alanyl aminopeptidase activity blockers – biochemical, fluorogenic H-Leu-NHMec substrate, 1536-well (AID 1445);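 note: plate controls were DMSO full reaction for no effect and no enzyme background for full effect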
Details: recombinant M1AAP, H-Leu-NHMec fluorogenic kinetic assay; at 30 µM, active compounds read high unless noted

Aminopeptidase N (Plasmodium falciparum (isolate 3D7)), sequence (O96935 whole entry, looked up): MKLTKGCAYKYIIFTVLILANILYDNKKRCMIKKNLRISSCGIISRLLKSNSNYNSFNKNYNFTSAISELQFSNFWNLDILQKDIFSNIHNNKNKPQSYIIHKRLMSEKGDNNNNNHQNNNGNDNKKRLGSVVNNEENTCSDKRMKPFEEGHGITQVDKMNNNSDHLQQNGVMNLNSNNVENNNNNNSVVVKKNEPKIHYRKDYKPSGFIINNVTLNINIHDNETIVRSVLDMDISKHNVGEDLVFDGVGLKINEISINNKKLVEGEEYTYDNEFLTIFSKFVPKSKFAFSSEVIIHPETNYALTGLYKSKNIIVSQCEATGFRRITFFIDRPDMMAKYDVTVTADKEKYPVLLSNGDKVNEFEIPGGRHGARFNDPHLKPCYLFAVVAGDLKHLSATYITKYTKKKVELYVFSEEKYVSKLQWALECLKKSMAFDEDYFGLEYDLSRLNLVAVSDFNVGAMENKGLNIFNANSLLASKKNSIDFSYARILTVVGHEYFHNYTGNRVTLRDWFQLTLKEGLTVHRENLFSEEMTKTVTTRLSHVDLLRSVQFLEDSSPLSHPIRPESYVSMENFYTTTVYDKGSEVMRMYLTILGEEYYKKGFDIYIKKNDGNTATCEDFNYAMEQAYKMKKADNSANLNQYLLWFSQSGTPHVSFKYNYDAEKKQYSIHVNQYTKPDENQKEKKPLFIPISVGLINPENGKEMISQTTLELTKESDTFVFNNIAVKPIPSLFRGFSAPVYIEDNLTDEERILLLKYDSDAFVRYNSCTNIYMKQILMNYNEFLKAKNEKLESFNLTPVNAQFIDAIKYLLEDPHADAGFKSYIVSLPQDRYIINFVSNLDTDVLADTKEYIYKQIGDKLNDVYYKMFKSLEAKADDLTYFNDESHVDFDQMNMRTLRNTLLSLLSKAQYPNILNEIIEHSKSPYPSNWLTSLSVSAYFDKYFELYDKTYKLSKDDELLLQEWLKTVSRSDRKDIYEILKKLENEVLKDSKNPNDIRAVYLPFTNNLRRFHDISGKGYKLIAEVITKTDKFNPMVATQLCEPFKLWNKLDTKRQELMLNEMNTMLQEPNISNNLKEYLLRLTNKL

inhibition, active:
O=c1c(-c2ccc3c(c2)OCCO3)c(C(F)(F)F)oc2cc(O)cc(O)c12 24.6%
COc1ccc(-c2nc(CSCC(=O)N3CCN(c4cccc(C)c4)C(C)C3)c(C)o2)cc1OC (centres undefined) 23.8%

inhibition, inactive:
CCOc1ccc(S(=O)(=O)Nc2ccc(C(=O)NN)cc2)cc1 4.26%
Nc1ccc(-c2ccc(C(=O)O)s2)cn1 28.6%
Cc1cc2c(c(SCC(N)=O)n1)C(=O)OC2 0.63%
COc1ccc(-c2nc(SCC(=O)NCc3ccco3)c(-c3ccccc3)[nH]2)cc1OC 8.46%
Cc1ccc(CNC(=O)C(Cc2ccccc2)NS(=O)(=O)c2cccs2)cc1 (centres undefined) -3.28%
CCCOC(=O)c1ccc(Cl)c(NC(=O)c2cccnc2)c1 8.87%
Cc1cc(C)cc(NC(=O)CCN2CC(C)OC(C)C2)c1 (centres undefined) 0.2%
COc1ccc(CCNC(=O)[C@@H](NC(N)=O)C(C)C)cc1 1.11%
Cc1ccc(-c2csc3ncnc(NS(=O)(=O)c4ccc(Cl)cc4)c23)cc1 -5.44%
CC(=O)Cc1nsc(NC(=O)c2ccc(COc3ccc(C)cc3)o2)n1 8.72%
CCn1c(CSc2nc3ccccc3s2)nnc1SCC(=O)c1ccc(Cl)cc1 11.1%
CC1CCN(C(=O)C2CCN(S(=O)(=O)c3cc(Cl)ccc3Cl)CC2)CC1 0.81%
Cc1cccc2cc(C(c3nnnn3CC3CCCO3)N3CCc4ccccc4C3)c(=O)[nH]c12 (centres undefined) 12.2%
COc1cc(/C=C2/NC(=O)N(Cc3ccccc3F)C2=O)cc(OC)c1O 11%
Oc1[nH]c2ccccc2c1/C=N/N1CCCCC1 -0.99%
CC(C)CNc1nc(S(=O)(=O)c2ccccc2)c(Cl)s1 -9.9%
CCN(CC)C(=O)CSc1nc(O)c(Cc2ccccc2)c(=O)n1-c1ccc(C)cc1 4.4%
O=C(O)CC1S/C(=N\N=C2CCCCCCC2)N(c2ccccc2)C1=O (centres undefined) 7.68%
CC(C)c1ccc(-c2nnc(N)s2)cc1 -1.69%
Cc1c(NC(=O)c2ccc3c(c2)C(=O)N(Cc2ccco2)C3=O)cccc1C(=O)O 3.77%
COc1cccc(N2CC(O)Cn3c2nc2c3c(=O)n(CCCc3ccccc3)c(=O)n2C)c1 (centres undefined) 2.82%
Cc1cc(C(=O)COC(=O)c2ccc(N)c([N+](=O)[O-])c2)c(C)n1-c1ccc2c(c1)OCO2 4.88%
Cc1ccc(CNC(=O)C2CCCN(S(=O)(=O)c3cnc[nH]3)C2)cc1 (centres undefined) -2.21%
COc1cccc(NC(=O)COc2ccccc2C(N)=O)c1 -6.65%
Cc1ccc(S(=O)(=O)NC(=O)c2ccc(Br)o2)cc1 0.41%
CCc1nc(NCc2ccco2)c2oc3ccccc3c2n1 2.95%
Cc1cc(C)c(/C=C(\C#N)S(=O)(=O)c2ccccc2)[nH]1 -6.03%
Cc1ccccc1NC(=O)CN1C(=O)C2C3CC(C(Br)C3Br)C2C1=O (centres undefined) 5.98%
O=C(COC(=O)c1cccc2ccccc12)Nc1ncc(C(F)(F)F)cc1Cl 1.24%
COc1ccc(C(=O)NCCCN2CCOCC2)cc1S(=O)(=O)N1CCCc2ccccc21 -1.32%
O=C(N/N=C/c1cc(Cl)cc([N+](=O)[O-])c1O)C1CC1 29.8%
CCCCCOC(=O)C1C2C=CC3(CN(c4ccccc4C)C(=O)C13)O2 (centres undefined) 5.27%
CS(=O)(=O)c1ccc2nnn(OCC(=O)Nc3ccc(Br)cc3Br)c2c1 1.15%
Cc1ccc(S(=O)(=O)CCc2nnc(NC(=O)c3cccs3)s2)cc1 -1.23%
CC(=O)c1cc(CN2C(=O)CCC2=O)cs1 -1.15%
NC(=O)c1cccc(CC(=O)c2ccccc2)c1 8.26%
Cc1c(N2C(=O)/C(=C\c3ccccc3O)SC2=S)c(=O)n(-c2ccccc2)n1C 13%
C=C(C)c1cccc(C(C)(C)NC(=O)Nc2ccc(Cl)cn2)c1 6.48%
COc1cc(C=C2C(=O)c3ccccc3C2=O)ccc1O 12.8%
CCCCN(CC)CCCNC(=O)c1cc2cc3ccc(OC)cc3nc2o1 29.5%
Cc1ccc(OCC(=O)NNC(=O)C(=O)NC(C)(C)C)cc1 13.2%
CCOC(=O)c1ccc(Nc2nnc(C)c3ccccc23)cc1 6.41%
O=C(O)c1cc(-c2ccco2)nc2cc3ccccc3cc12 15.5%
O=C(N/N=C/c1ccc(-c2ccc([N+](=O)[O-])cc2)o1)C(O)c1ccccc1 (centres undefined) 18.2%
Cc1cccc(NC(=O)C(NS(=O)(=O)c2ccc3c(c2)CCC(=O)N3)c2ccccc2)n1 (centres undefined) 2.64%
Cc1cc(C)n(-c2nc3ccccc3nc2N2CCCC2)n1 7.98%
Cn1cc([N+](=O)[O-])c(C(=O)NNC(=O)c2ccc([N+](=O)[O-])cc2)n1 1.97%
C[N+]1(CCCOC(=O)C2(c3ccccc3)CCCC2)CCOCC1 12.4%
COc1cccc(Cn2cnc3c(NS(=O)(=O)c4ccc(Cl)cc4)c(C)c(C)cc32)c1 7.11%
Cc1ccc(N2NC(=O)/C(=C/c3ccc(-c4ccc(Cl)c(C(=O)O)c4)o3)C2=O)cc1 5.62%
O=C(CSc1ccc(-c2ccccn2)nn1)c1ccc(F)cc1 1.12%
CCOc1ccccc1NC(=O)/C(C#N)=C/c1c(C)nn(-c2ccccc2)c1Cl 4.31%
COc1ccc(S(=O)(=O)N2CCC(NC(=O)C(Cc3cccc(OC)c3OC)NC(C)=O)CC2)cc1 (centres undefined) 12.2%
COc1ccc(C(C)=O)cc1CSc1nncn1C 4.42%
C/C(=N\NC(=O)COc1cccc(Cl)c1)c1ccc2c(c1)OCCO2 3.02%
O=C(NCc1n[nH]c(=S)n1-c1ccc(Br)cc1)c1ccc(S(=O)(=O)N2CCOCC2)cc1 2.45%
CCc1cc(=O)oc2cc(C)c(CN3CCCC3)c(O)c12 13.6%
Cc1ccccc1OCC(=O)Nc1ccc2oc(=O)ccc2c1 16.6%
COCCn1c(SCc2cc(C(C)=O)ccc2OC)nc2cc(Cl)ccc2c1=O 2.27%
Cc1ccc(C(=O)N/N=C\c2ccc(-c3ccc([N+](=O)[O-])cc3)o2)cn1 9.19%
O=C(NN1C(=O)c2ccccc2NC1c1ccccn1)c1ccc(Br)cc1 (centres undefined) 8.07%
CCOC(=O)c1cc(C)sc1/N=C/C1C(=O)CC(C)(C)CC1=O 1.61%
COc1ccc(-c2cc(=O)c3c(O)c(OC)c(O)cc3o2)cc1 17%
Cc1cccc2cc(CN(CCN3CCOCC3)C(=O)NCc3ccccc3)c(=O)[nH]c12 11.1%
O=C(Cn1nc(Cl)nc1Cl)Nc1ccccc1 0.91%
COc1cc(CNC(C)(C)C)cc(Br)c1OCc1cccs1 6.22%
O=[n+]1c2c(n([O-])c3ccccc31)CCCC2 2.78%
COc1ccc(-n2c(SCC(=O)NCCC(C)C)nc3ccsc3c2=O)cc1 -0.48%
O=C(OCn1nnc2ccccc2c1=O)c1cc(-c2ccccc2Cl)nc2ccccc12 12.3%
Cc1cccc(-n2cc(CNCCc3nc(C)cc(C)n3)c(-c3cccc(F)c3)n2)c1 0.33%
O=C1OCC2=C1C(c1ccccc1)CC(=O)N2c1ccccc1 (centres undefined) 5.38%
CC(=O)Nc1ccc(NC(=O)Cn2nc([N+](=O)[O-])c(Br)c2C)cc1 -1.26%
Cc1ccnc(NS(=O)(=O)c2cnc(Cl)c(Br)c2)c1 4.88%
CCN1C(=O)[C@H]2[C@H]3[C@H](O)[C@H](O)C/C(=N\O[C@H](C)c4cn([C@H](CO)Cc5ccccc5)nn4)[C@@H]3CC[C@H]2C1=O -7.3%
CCOC(=O)c1c(N2C(=O)Nc3ccccc3N2O)sc2c1CCCC2 4.01%
O=C(CCN1CCOCC1)Nc1cccc(Br)c1 -4.3%
O=C(NCc1ccco1)C1CCCN(S(=O)(=O)c2cccc3nsnc23)C1 (centres undefined) 5.11%
NS(=O)(=O)c1ccc(N/C=C\C(=O)c2ccncc2)cc1 13%
O=S(=O)(NC1CCCC1)c1ccc(S(=O)(=O)N2CCCN(Cc3ccccc3)C2)cc1 0.63%
Cc1cc2cc(C#N)c(NCCNC(=S)NCCCN3CCOCC3)nc2cc1C 11%
CCOC(=O)Cn1nc(C)c(NC(=O)COc2ccccc2[N+](=O)[O-])c1C 0.47%
O=C(O)c1ccc(Nc2nc(-c3cccnc3)nc3ccccc23)cc1 10.8%
COc1ccc(/C=C(/C#N)C(=O)Nc2ccc(O)cc2)cc1C(=O)O 15.9%
CCCn1c2c(c(O)c(C(=O)Nc3ncccc3C)c1=O)CCCC2 5.08%
COc1ccc(OC)c(C(C)NC(=O)c2ccc(Br)cc2)c1 (centres undefined) 6.29%
COc1ccc(NS(=O)(=O)c2cccc(Cl)c2)cc1S(=O)(=O)N1CCCCC1 1.83%
CS(=O)(=O)N(CC(=O)Nc1ccccc1Cl)c1ccc(Cl)cc1 4.49%
O=C(COC(=O)CCSc1ccc(Cl)cc1)NCCc1ccccc1 -5.52%
CCN(CC)S(=O)(=O)c1ccc(-c2nnc(SC)o2)cc1 -2.39%
Cc1ccc(C(=O)NCCN2CCNC2=O)cc1 -8.25%
Cc1cc(SCC(=O)N2CCC(c3noc4ccc(F)cc34)CC2)nc2ccccc12 7.53%
CCOC(=O)N1CCN(C(=O)COc2ccccc2Cl)CC1 4.17%

From PubChem BioAssay AID1445 (SRMLSC, 2008)
